Assay results reported in PubChem BioAssay (NCATS).
Results filed as inconclusive are left out. Active and inactive are the calls of the source. Unless noted, calls follow the shape of the dose curve; as a rule, active = well fitted curve in the direction sought with a large enough effect; inconclusive = small, poorly fitted or top-dose-only effect, or another doubt; inactive = no such curve, though single readings can be large; an effect the other way counts as inactive or inconclusive.

Assays:
[1] = molecular target: Lysosomal acid glucosylceramidase (Homo sapiens) (UniProt P04062); assay: Glucocerebrosidase-p2 (AID 348; in the data active = potency below about 10 µM; also: potency is read from the fitted curve at half-maximal effect); details: purified GBA, blue fluorogenic substrate, 40 min
Lysosomal acid glucosylceramidase (Homo sapiens), sequence (P04062 whole entry, looked up): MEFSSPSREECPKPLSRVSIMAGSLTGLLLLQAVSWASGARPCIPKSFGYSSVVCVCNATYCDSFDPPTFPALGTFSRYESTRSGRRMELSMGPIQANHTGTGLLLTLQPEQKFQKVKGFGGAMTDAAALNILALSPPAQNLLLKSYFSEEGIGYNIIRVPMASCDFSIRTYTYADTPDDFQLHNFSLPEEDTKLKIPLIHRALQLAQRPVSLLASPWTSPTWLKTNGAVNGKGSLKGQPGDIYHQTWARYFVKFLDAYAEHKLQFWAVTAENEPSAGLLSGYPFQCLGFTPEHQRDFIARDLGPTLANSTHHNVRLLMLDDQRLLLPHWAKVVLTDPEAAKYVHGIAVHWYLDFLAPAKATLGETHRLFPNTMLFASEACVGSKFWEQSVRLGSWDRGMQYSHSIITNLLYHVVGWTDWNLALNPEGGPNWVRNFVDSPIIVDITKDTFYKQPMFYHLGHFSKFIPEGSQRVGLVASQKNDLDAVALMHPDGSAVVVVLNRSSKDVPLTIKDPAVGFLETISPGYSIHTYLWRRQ
Outline: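 Normal human glucocerebrosidase (0.2 nM) with blue fluorogenic substrate (80 uM final) in citrate/phosphate pH 5.9 with 10mM sodium taurocholate, 0.01% tween-20; 40 min RT, NaOH/glycine stop; fluorescence Ex 365/Em 440; AC50 from a titration from 0.6 nM upwards.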

[2] = molecular target: Glucocorticoid receptor (Homo sapiens) (UniProt P04150); assay: GR-GFP Redistribution (AID 450;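 active = compounds whose dose series gives a full or clear partial fitted curve of increased nuclear translocation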; also: potency is read from the fitted curve at half-maximal effect); details: U2OS GR-GFP nuclear translocation, laser cytometry, 2 h
Glucocorticoid receptor (Homo sapiens), sequence (P04150 whole entry, looked up, the tested form may be a part): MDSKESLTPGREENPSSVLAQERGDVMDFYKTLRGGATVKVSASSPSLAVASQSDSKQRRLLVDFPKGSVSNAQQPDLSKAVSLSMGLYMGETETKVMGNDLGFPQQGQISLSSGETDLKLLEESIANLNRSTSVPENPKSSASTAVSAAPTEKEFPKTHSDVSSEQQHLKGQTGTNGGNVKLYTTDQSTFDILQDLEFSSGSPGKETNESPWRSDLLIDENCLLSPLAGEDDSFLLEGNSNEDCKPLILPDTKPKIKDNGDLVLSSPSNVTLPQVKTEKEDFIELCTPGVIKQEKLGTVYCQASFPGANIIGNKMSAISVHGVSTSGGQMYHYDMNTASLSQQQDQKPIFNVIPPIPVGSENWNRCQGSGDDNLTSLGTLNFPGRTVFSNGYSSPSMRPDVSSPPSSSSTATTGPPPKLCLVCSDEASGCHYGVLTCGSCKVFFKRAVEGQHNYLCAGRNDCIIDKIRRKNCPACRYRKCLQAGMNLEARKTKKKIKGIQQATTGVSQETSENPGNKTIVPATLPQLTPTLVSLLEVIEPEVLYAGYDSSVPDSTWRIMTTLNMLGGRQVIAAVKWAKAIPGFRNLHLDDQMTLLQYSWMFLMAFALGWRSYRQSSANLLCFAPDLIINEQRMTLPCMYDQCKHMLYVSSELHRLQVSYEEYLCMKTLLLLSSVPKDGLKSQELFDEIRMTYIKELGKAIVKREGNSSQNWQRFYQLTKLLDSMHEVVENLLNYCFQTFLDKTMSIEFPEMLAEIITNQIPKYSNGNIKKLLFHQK

[3] = molecular target: Glucocorticoid receptor (Homo sapiens) (UniProt P04150); assay: GR-EFC Redistribution (AID 451; calls by dose curve; also: potency is read from the fitted curve at half-maximal effect); details: CHO-K1 GR-EFC translocation, beta-gal luminescence, 2 h
Outline: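 Translocation of GR-ED fusion to nuclear EA restores b-gal, read by luminescence after 1 h room-temperature detection. Engineered CHO-K1 biosensor cells, 1,000/well, exposed 2 h at 37 C to titrations up to 46 uM final.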

[4] = molecular target: 3',5'-cyclic-AMP phosphodiesterase 4B (Homo sapiens) (UniProt Q07343); assay: qHTS Assay for Inhibitors of PDE-IV (AID 607; active = well fitted activation curve with a large enough effect in the main read-out, with a control signal flat, not every such curve was filed as active; also: % of control where 0% means no effect); details: HEK293 ACTOne CNG channel cells, membrane potential fluorescence; series mostly up to 22.9 µM
3',5'-cyclic-AMP phosphodiesterase 4B (Homo sapiens), sequence (Q07343 whole entry, looked up): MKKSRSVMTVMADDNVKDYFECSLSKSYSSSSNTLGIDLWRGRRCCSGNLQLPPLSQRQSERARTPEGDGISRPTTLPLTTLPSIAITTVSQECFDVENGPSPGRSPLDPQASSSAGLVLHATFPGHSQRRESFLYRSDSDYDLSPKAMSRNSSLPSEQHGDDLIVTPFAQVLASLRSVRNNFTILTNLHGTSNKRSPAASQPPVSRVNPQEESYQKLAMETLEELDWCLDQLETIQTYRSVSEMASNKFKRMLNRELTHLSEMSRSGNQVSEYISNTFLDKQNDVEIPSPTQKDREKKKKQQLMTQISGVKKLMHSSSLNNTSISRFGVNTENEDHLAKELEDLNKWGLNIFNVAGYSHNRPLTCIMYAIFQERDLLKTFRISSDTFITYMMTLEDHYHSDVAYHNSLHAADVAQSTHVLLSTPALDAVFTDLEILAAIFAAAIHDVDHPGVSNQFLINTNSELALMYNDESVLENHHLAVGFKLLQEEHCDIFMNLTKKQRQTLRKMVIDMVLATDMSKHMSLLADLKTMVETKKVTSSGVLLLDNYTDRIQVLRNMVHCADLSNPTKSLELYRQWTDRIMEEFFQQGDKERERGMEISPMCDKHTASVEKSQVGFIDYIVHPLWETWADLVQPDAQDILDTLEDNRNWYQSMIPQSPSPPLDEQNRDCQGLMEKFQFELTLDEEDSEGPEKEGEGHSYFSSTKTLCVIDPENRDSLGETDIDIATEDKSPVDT
Outline: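 Live HEK293 cells with a modified cyclic nucleotide-gated (CNG) channel report intracellular cAMP via membrane-potential dye fluorescence (ex 535/em 590 nm). Endogenous PDE-IV was targeted. Compounds were tested at up to 22.9 uM final; RO 20-1724 100 uM served as control.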

[5] = molecular target: Cytochrome P450 3A4 (Homo sapiens) (UniProt P08684); assay: qHTS Assay for Activators of Cytochrome P450 3A4 (AID 885); details: recombinant CYP3A4, Luciferin-PPXE luminescence, 60 min; series mostly up to 57.1 µM; also: nearly all actives have a fitted effect of over 65% in size
Cytochrome P450 3A4 (Homo sapiens), sequence (P08684 whole entry, looked up): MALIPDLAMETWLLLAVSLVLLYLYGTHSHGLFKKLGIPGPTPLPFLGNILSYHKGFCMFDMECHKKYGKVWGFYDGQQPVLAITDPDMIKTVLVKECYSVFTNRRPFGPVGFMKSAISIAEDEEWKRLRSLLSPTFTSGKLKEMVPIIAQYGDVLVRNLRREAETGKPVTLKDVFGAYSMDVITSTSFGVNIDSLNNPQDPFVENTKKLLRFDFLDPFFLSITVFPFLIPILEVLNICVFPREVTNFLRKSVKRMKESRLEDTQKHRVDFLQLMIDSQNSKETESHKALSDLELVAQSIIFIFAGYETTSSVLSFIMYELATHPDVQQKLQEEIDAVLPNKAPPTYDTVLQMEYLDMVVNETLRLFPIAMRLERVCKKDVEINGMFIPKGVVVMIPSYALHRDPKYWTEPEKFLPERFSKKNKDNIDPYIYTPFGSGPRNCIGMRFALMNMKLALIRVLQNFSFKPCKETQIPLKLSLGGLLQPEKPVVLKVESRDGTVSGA
Outline: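 Using 20nM recombinant human CYP3A4 in potassium phosphate (200mM), substrate Luciferin-PPXE at 25uM, luminescent luciferin detection followed a 60-min RT NADPH reaction; data scaled to 57 uM ketoconazole.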

[6] = molecular target: Dual specificity protein kinase CLK4 (Homo sapiens) (UniProt Q9HAZ1); assay: qHTS Assay for Inhibitors of CDC-like Kinase 4 (Kinase-Glo Assay) (AID 1770); details: recombinant Clk4, Kinase-Glo ATP depletion luminescence; series mostly up to 66.7 µM; also: nearly all actives have a fitted effect of over 65% in size; also: potency is read from the fitted curve at half-maximal effect
Dual specificity protein kinase CLK4 (Homo sapiens), sequence (Q9HAZ1 whole entry, looked up): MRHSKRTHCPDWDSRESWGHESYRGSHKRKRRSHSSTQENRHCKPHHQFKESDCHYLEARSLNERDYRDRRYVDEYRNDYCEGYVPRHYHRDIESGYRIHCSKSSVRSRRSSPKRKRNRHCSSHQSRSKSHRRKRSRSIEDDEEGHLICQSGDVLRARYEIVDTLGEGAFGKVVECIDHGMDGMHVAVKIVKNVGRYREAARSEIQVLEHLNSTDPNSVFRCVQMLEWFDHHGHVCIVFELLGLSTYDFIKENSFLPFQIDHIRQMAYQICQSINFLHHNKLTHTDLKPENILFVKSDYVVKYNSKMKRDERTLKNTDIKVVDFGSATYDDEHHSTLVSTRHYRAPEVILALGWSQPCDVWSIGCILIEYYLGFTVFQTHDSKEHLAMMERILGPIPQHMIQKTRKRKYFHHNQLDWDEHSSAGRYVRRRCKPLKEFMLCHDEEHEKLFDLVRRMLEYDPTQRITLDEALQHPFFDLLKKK
Outline: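 25 nM Clk4 with 100 uM RS repeat peptide and 1 uM ATP (final) in Tris pH7.5, 10 mM MgCl2, 4.5 h at room temperature. Remaining ATP measured by Kinase-Glo luciferase luminescence.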

[7] = molecular target: Dual specificity protein kinase CLK4 (Homo sapiens) (UniProt Q9HAZ1); assay: qHTS Assay for Inhibitors of CDC-like Kinase 4 (ADP-Glo Assay) (AID 1771); details: recombinant CLK4, ADP-Glo luminescence; series mostly up to 80 µM; also: nearly all actives have a fitted effect of over 70% in size; also: potency is read from the fitted curve at half-maximal effect
Outline: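 ADP production was read by ADP-Glo luminescence after residual ATP depletion, following 1 h room-temperature reaction of 25 nM Clk4, 1 uM ATP and 100 uM RS peptide with MgCl2, EGTA, DTT and Triton X-100.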

[8] = molecular target: Dual specificity protein kinase CLK4 (Homo sapiens) (UniProt Q9HAZ1); assay: qHTS Assay for Inhibitors of CDC-like Kinase 4 (ADP-FP Assay) (AID 1795); details: Transcreener ADP fluorescence polarization; series mostly up to 50 µM; also: nearly all actives have a fitted effect of over 60% in size; also: potency is read from the fitted curve at half-maximal effect
Outline: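 Recombinant Clk4 (6.25 nM) phosphorylated 100 uM RS repeat peptide with 1 uM ATP in 25 mM Tris pH 7.5, 10 mM MgCl2, 0.5 mM EGTA, 2.5 mM DTT, 0.01% Triton X-100 for 1 h. ADP was detected by Transcreener ADP2 competitive fluorescence polarization after 30 min at room temperature.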

[9] = Primary qHTS for small molecule stabilizers of the endoplasmic reticulum resident proteome: Secreted ER Calcium Modulated Protein (SERCaMP) assay (AID 1508630); details: SH-SY5Y GLuc-SERCaMP (Gaussia luciferase released on ER calcium loss) secretion, thapsigargin, luminescence; series mostly up to 38.4 µM; also: % is scaled to controls: 0 for no effect and ±100 for the full control effect
Outline: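 The SH-SY5Y reporter protocol was run at 3 concentrations up to 38.3 uM (primary) or 11 concentrations (follow-up): 16 h compound, 100 nM thapsigargin for 4 h, then extracellular luciferase luminescence.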

[10] = AP1 Signaling Pathway (AID 357; active = well fitted curve in either direction with a large enough effect, not every such curve was filed as active;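 also: ME-180 reporter cells stimulated with EGF at its EC50 level; % is scaled to controls: 0 for no effect and ±100 for the full control effect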); details: ME-180 AP-1-bla reporter, EGF-induced, beta-lactamase ratio, 5 h; at 7.69 µM (top of the series) unless noted
Outline: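 Titration-series screen for positive or negative modulators of EC50 EGF-induced signaling in ME-180 cells carrying an AP-1-driven beta-lactamase reporter. After 5 hours at 37 degrees Celsius, CCF4 460nm/530nm emission ratio gave %Activity; AC50 values derived.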

[11] = molecular target: Cytochrome P450 1A2 (Homo sapiens) (UniProt P05177); assay: p450-cyp1a2 (AID 410; calls by dose curve; also: potency is read from the fitted curve at half-maximal effect); details: recombinant CYP1A2, luciferin-ME demethylation, luminescence; series mostly up to 57 µM
Cytochrome P450 1A2 (Homo sapiens), sequence (P05177 whole entry, looked up): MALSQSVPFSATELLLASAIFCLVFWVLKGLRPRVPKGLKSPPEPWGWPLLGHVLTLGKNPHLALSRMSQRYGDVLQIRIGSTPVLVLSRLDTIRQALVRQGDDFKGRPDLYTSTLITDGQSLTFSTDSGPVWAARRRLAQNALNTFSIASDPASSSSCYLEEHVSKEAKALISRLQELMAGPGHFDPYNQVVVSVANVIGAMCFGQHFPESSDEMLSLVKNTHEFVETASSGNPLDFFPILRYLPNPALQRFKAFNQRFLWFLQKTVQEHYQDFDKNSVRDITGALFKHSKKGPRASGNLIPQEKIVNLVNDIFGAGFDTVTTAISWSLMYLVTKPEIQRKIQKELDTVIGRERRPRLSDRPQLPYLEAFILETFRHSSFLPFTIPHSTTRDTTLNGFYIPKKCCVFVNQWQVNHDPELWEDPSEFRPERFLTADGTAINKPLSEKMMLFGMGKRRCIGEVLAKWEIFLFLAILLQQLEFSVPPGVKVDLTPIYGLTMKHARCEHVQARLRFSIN
Outline: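 Luminescent demethylation readout: Luciferin-ME (100uM, equal to Km) turned over by 20nM CYP1A2 for 60 min at room temperature after NADPH regeneration addition, following 10 min compound preincubation. Normalization used 57 uM furafylline as full inhibition.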

[12] = Stat Signaling Pathway (AID 446; active = well fitted curve in either direction with a large enough effect, not every such curve was filed as active;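 also: ME-180 cervical cancer cells given 40 pM IL-6 alongside compound; SIE-controlled beta-lactamase reporter measured as 460/530 nm FRET emission ratio; % is scaled to controls: 0 for no effect and ±100 for the full control effect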); details: ME-180 SIE beta-lactamase reporter, IL-6 stimulated, 5 h; at 7.69 µM (top of the series) unless noted
Outline: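 Overnight-plated ME-180 cells bearing a STAT Inducible Element beta-lactamase reporter; 5 h co-exposure to compound and 40 pM IL-6; values normalized to 300 pM IL-6 and 125 nM JAK inhibitor controls.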

[13] = molecular target: Mitogen-activated protein kinase 10 (Mus musculus) (UniProt Q61831); assay: JNK3 AlphaScreen Assay (AID 530; active = well fitted curve in either direction with a large enough effect, not every such curve was filed as active;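 also: kinase came from lysate of stimulated human HepG2 cells; signal reports phosphorylation of biotinylated GST-cJun 1-79 at Ser73 with 10 µM ATP; % is scaled to controls: 0 for no effect and ±100 for the full control effect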); details: JNK3 lysate, c-Jun phosphorylation; series mostly up to 57.1 µM
Outline: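 qHTS titrations with 15 min compound pre-incubation before adding ATP (10 uM final). Read-out: AlphaScreen of Ser73-phosphorylated biotin-GST-cJun using HepG2 lysate JNK3 activated by IL-1β and TNFα.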

[14] = molecular target: Cytochrome P450 3A4 (Homo sapiens) (UniProt P08684); assay: qHTS Assay for Inhibitors and Substrates of Cytochrome P450 3A4 (AID 884); details: recombinant CYP3A4, Luciferin-PPXE luminescence; series mostly up to 57.1 µM; also: nearly all actives have a fitted effect of over 50% in size; also: potency is read from the fitted curve at half-maximal effect
Outline: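 Luminescent readout of luciferin produced by CYP3A4 (20 nM) dealkylation of Luciferin-PPXE, 25 uM (its KM). NADPH-driven reaction ran 60 min at RT after 10 min compound preincubation; data scaled to 57 uM ketoconazole as 100% inhibition.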

[15] = molecular target: Cytochrome P450 2C19 (Homo sapiens) (UniProt P33261); assay: qHTS Assay for Inhibitors and Substrates of Cytochrome P450 2C19 (AID 899); details: recombinant CYP2C19, luciferin-H EGE luminescence; series mostly up to 57.1 µM; also: potency is read from the fitted curve at half-maximal effect; nearly all actives have a fitted effect of over 60% in size
Cytochrome P450 2C19 (Homo sapiens), sequence (P33261 whole entry, looked up): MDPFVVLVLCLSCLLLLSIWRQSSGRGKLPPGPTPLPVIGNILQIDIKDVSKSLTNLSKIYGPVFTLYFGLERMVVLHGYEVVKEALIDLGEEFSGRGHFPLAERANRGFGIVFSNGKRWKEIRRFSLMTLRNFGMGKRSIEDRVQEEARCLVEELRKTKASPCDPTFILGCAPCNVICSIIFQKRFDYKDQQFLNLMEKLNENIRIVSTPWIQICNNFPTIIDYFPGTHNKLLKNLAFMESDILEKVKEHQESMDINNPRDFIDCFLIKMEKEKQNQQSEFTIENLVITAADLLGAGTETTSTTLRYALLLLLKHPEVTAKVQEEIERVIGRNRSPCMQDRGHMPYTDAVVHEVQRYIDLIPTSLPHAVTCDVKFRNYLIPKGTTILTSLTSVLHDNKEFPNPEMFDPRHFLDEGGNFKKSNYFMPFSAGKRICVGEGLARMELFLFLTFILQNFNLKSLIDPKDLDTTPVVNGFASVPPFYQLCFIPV
Outline: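 Reactions contain 5nM enzyme, 10uM Luciferin-H EGE (KM) and 50mM KPO4; compound preincubates 10 min at 37C, NADPH regeneration starts turnover for 60 min. Luminescence after detection reagent gives activity.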

[16] = molecular target: Ubiquitin carboxyl-terminal hydrolase 1 (Homo sapiens) (UniProt O94782); assay: Inhibitors of USP1/UAF1: Pilot qHTS (AID 504865); details: purified USP1/UAF1, Ub-rhodamine cleavage fluorescence; series mostly up to 54.9 µM;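 also: rhodamine fluorescence freed from ubiquitin-rhodamine substrate followed over time; top concentration of the series differs between compounds; % is scaled to controls: 0 for no effect and ±100 for the full control effect; nearly all actives have a fitted effect of over 35% in size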
Ubiquitin carboxyl-terminal hydrolase 1 (Homo sapiens), sequence (O94782 whole entry, looked up): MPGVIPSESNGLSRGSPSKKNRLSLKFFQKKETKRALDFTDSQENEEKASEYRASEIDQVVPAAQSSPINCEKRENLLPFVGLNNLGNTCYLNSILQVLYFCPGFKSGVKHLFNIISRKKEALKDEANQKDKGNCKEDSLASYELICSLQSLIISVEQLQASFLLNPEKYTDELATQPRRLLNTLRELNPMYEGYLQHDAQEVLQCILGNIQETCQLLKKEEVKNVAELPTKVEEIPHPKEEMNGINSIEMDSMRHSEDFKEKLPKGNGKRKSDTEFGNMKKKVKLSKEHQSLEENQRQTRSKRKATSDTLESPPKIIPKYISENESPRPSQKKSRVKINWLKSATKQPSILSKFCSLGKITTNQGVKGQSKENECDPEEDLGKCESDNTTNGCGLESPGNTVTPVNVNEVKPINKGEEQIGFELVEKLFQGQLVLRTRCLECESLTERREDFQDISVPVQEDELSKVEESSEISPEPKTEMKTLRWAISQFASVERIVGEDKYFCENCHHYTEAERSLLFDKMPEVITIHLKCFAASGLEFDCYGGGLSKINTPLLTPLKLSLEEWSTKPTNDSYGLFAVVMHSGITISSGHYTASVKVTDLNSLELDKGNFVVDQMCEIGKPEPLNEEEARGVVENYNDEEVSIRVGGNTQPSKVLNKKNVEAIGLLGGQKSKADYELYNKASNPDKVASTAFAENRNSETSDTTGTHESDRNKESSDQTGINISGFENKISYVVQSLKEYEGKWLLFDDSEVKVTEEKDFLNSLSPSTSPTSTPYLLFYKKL
Outline: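 USP1/UAF1 complex at 1 nM preincubated 15 min at room temperature with compound, then Ub-Rho substrate added at 150 nM final. Fluorescence (480/540 nm) read kinetically in 50 mM HEPES pH 7.8, 0.5 mM EDTA, 1 mM TCEP, 0.1 mg/ml BSA, 0.01% Tween-20.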

[17] = molecular target: Cytochrome P450 2C9 (Homo sapiens) (UniProt P11712); assay: qHTS Assay for Inhibitors and Substrates of Cytochrome P450 2C9 (AID 883); details: recombinant CYP2C9, luciferin-H luminescence, 60 min; series mostly up to 57.1 µM; also: % is scaled to controls: 0 for no effect and ±100 for the full control effect; nearly all actives have a fitted effect of over 60% in size
Outline: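 Turnover of Luciferin-H (100uM, KM) by 10nM human CYP2C9 was measured over 60 min at 37C with NADPH regeneration; inhibitors and some substrates reduce luminescence. Data normalized to sulphaphenazole 57uM.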

[18] = molecular target: Cytochrome P450 2D6 (Homo sapiens) (UniProt P10635); assay: qHTS Assay for Inhibitors and Substrates of Cytochrome P450 2D6 (AID 891); details: recombinant CYP2D6, luciferin-ME EGE luminescence; series mostly up to 57.1 µM;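 also: luciferin methyl ether substrate demethylated by CYP2D6 with NADPH regeneration; % is scaled to controls: 0 for no effect and ±100 for the full control effect; nearly all actives have a fitted effect of over 60% in size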
Outline: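 Luminescent read-out of luciferin formed by 5 nM human CYP2D6 demethylating 30 uM Luciferin-ME EGE (Km level) over 60 min at room temperature after NADPH regeneration addition. Data normalized to full inhibition by 1.43 uM quinidine.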

[19] = qHTS Assay for Identification of Small Molecule Agonists for Hypoxia Response Element Signaling Pathway (AID 914; active = well fitted activation curve with a large enough effect in the signal ratio, with a control signal flat, not every such curve was filed as active; the % refers to the signal ratio; also: potency is read from the fitted curve at half-maximal effect; as to activation: % of control where 0% means no effect); details: ME-180 (cervical carcinoma) HRE-bla reporter, beta-lactamase ratio, CoCl2, 17 h; activation: hits give high values
Outline: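 AC50 values come from titration-series %Activity, taken as the 460/530nm ratio of CCF4 fluorescence (excitation 405nm). CellSensor HRE-bla ME-180 cells were treated 17 hours at 37 C with compound plus an EC50 level of CoCl2.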

[20] = NFAT Signaling Pathway (AID 444; active = well fitted curve in either direction with a large enough effect, not every such curve was filed as active); details: Jurkat NFAT-bla M1, carbachol, beta-lactamase ratio, 5 h; at 7.69 µM (top of the series) unless noted
Outline: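 Read-out: CCF4 FRET ratio (460 nm/530 nm) after 1 h RT dye loading, used for %activity and AC50 from titration series. Cells: Jurkat NFAT-β-lactamase/M1 line, treated with compound plus 1 uM carbachol for 5 h, 37 °C.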

O=c1c(-c2ccc(Cl)cc2)nc2cnc(N3CCNCC3)nc2n1CCc1ccccc1
inactive: Potency [1] > 11.4 µM | Potency [2] > 9.22 µM | Potency [3] > 46 µM | Potency [4] | Potency [5] | Potency [6] | Potency [7] | Potency [8] | outcome [9]

COc1cccc(-c2nc(NCc3ccccc3OC)c3ccccc3n2)c1
inactive: activity change, negative = inhibition [10] 9.52% | activity, negative = inhibition [12] -9.86% | Potency [2] > 46 µM | Potency [3] > 46 µM | Potency [13] | Potency [5] | Potency [6] | Potency [7] | Potency [8] | Potency [16] | outcome [9]
active: Potency [11] 0.631 µM | Potency [14] 3.98 µM | Potency [15] 7.94 µM

O=c1c(-c2ccc(Cl)cc2)nc2cnc(N3CCOCC3)nc2n1Cc1ccc(F)cc1
active: Potency [19] 3.16 µM
inactive: Potency [1] > 11.4 µM | Potency [2] > 9.22 µM | Potency [3] > 46 µM | Potency [13] | Potency [17] | Potency [14] | Potency [18] | Potency [6] | Potency [7] | Potency [8] | outcome [9]

CN(Cc1ccco1)c1ncncc1-c1cccc(NS(C)(=O)=O)c1
active: Potency [11] 15.8 µM | Potency [14] 0.794 µM
inactive: activity change, negative = inhibition [10] -8.59% | activity change, negative = inhibition [20] -4.49% | activity, negative = inhibition [12] 8.28% | Potency [2] > 46 µM | Potency [3] > 46 µM | Potency [13] | Potency [4] | Potency [6] | Potency [7] | Potency [8] | Potency [16] | outcome [9]

O=c1c(-c2cccs2)nc2cncnc2n1Cc1ccc(F)cc1
inactive: activity change, negative = inhibition [10] -19.2% | activity change, negative = inhibition [20] -15.7% | activity, negative = inhibition [12] -3.58% | Potency [2] > 9.22 µM | Potency [3] > 46 µM | Potency [13] | Potency [4] | Potency [5] | Potency [6] | Potency [7] | Potency [8] | Potency [16] | outcome [9]
active: Potency [11] 2.51 µM | Potency [15] 7.94 µM

COc1ccccc1CNc1cc(-c2ccc(C(=O)N(C)C)cc2)ncn1
active: Potency [6] 7.08 µM | Potency [7] 7.08 µM | Potency [8] 11.2 µM
inactive: Potency [1] > 11.4 µM | activity change, negative = inhibition [20] 8.83% | Potency [2] > 46 µM | Potency [3] > 46 µM | Potency [13] | Potency [5] | activation [19] 6.06% | Potency [16] | outcome [9]

O=c1c(-c2cc(F)cc(F)c2)nc2cnc(N3CCOCC3)nc2n1Cc1ccc(F)cc1
inactive: Potency [1] > 11.4 µM | Potency [2] > 9.22 µM | Potency [3] > 46 µM | Potency [13] | Potency [4] | Potency [6] | Potency [7] | Potency [8] | Potency [16] | outcome [9]
